# Source: PubChem BioAssay
# Pf growth 96h = P. falciparum growth inhibition at 96 hours. Potency, µM (top dose mostly 28.7 µM), for inactives: at the top dose activity change, negative = inhibition, usual class: inhibitors. 320,000 tested, 6.9% active. AID 504834. P. falciparum luciferase reporter growth, 96 h; note: potency is the fitted concentration of half-maximal effect; % is set by controls: 0 for no effect and ±100 for the full control effect
#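 Plates of compound plus infected erythrocytes (2% hematocrit, 0.05% parasitemia final) incubate 96 hours, 37 C, 5% CO2. Detection reagent added; reduced luminescence from the parasites' luciferase reporter flags inhibition.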
# Pf growth 48h = inhibits P. falciparum growth in the first generation, 48 h; P. falciparum luciferase growth in erythrocytes, 48 h; Potency, µM (top dose mostly 28.7 µM), for inactives: top-dose activity change, negative = inhibition, hits mostly inhibitors; 310,000 tested, 5.9% active; AID 504832; note: potency is the fitted concentration of half-maximal effect; % is set by controls: 0 for no effect and ±100 for the full control effect
#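 In quantitative HTS format, infected erythrocytes bearing luciferase-reporter parasites were treated for a single generation at 37 C. Luminescence after adding detection reagent served as the growth measure.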
# Shiga toxin inh = blocks Shiga toxin action in Vero cells | Vero cells, Shiga toxin protein synthesis inhibition reporter | inhibition, % at 38.7 µM | 290,000 tested, 9.2% active | AID 2315; in the data active = inhibition mostly above about 28%, no sharp cut-off; inactive = mostly below about 43%; note: 0% is about no effect
# HCV inh = HCV inhibition; Huh7.5.1 HCVcc-Cre infection, luciferase reporter, 44 h; Potency, µM (highest dose often 41.8 µM), for inactives: top-dose activity change, negative = inhibition, usual class: inhibitors; 340,000 tested, 3.4% active; AID 651820; note: potency is the fitted concentration of half-maximal effect; % is set by controls: 0 for no effect and ±100 for the full control effect
#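 Whole-lifecycle infectious HCVcc-Cre system; cells 1,000/well, compound then virus (~0.5 moi) added 4 h after plating, 44 h culture. Luciferase read 15 sec following 15 min substrate incubation, room temp.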
# CHX counter = affects cycloheximide protein synthesis inhibition readout, counter-screen; cell reporter, cycloheximide protein synthesis inhibition counterscreen; 300,000 tested, 12% active; AID 2314; max response, %; in the data active = max response mostly above about 13%, no sharp cut-off; inactive = mostly below about 14%; note: read at 38.3 µM for the half of the compounds with a filed dose; 0% is about no effect
# HCMV antiviral = blocks human cytomegalovirus replication; HFF cells, HCMV-luciferase reporter, 72 h; hits give low values; 410,000 tested, 4.5% active; activity change, negative = inhibition, % at 57.5 µM; AID 1259415; in the data active = activity change below about -60%; inconclusive = no clear call, values can overlap the other calls; inactive = above about -39%; note: % is set by controls: 0 for no effect and ±100 for the full control effect
#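 Human foreskin fibroblasts infected with luciferase-reporter HCMV at MOI 1 PFU/cell, compounds at two doses. Luciferase measured 72 h post infection; normalized to buffer-only basal and Salinomycin (10uM) controls.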
# The depositor's hits bear a star; ? = inconclusive; . = not tested or not shown; [ ] = another dose, or the depositor's remark. In the library only some 21% were active in any assay of this set; here they are far more common. Unless noted, calls come from the whole dose curve; as a rule, active = well fitted inhibition curve with a large enough effect; inconclusive = small, poorly fitted or top-dose-only effect, or another doubt; inactive = no such curve, though single readings can be large or run the other way.
SMILES,Pf growth 96h,Pf growth 48h,Shiga toxin inh,HCV inh,CHX counter,HCMV antiviral
COP1(=O)CC(O)C(O)C(COCc2ccccc2)O1 (stereo not given),.,.,2.3,.,-0.4,.
COc1cc(C=NNC(=O)C(=O)Nc2cccc(Cl)c2)cc(OC)c1O,.,.,.,.,.,73.5
CCOc1ccc(NC(=S)c2ccc3ccccc3n2)cc1,14.5%,46.2%,37.7*,-3.8%,23.8*,57.2
CCCCCC(=O)N1C[C@@H](O)[C@H](n2cc(COC(=O)c3ccccc3)nn2)C[C@@H]1c1ccccc1,.,.,.,.,.,12.1
Cc1cc(N=Nc2ccc(Cl)cc2)cc(CN2CCOCC2)c1O,2.33µM*,4.65µM*,-1.3,-12.7%,-3.3,-2.1
Cc1csc(Nc2ccccc2)[n+]1C,38.1%,35.6%,67.4,7.1%,36.4*,-19.7
COc1ccccc1N1CCN(C(=O)C2CCCN(S(=O)(=O)c3ccc(C)cc3)C2)CC1 (stereo not given),?,?,.,?,.,0.0
COc1cc([N+](=O)[O-])ccc1NC(=O)c1cccc(NC(=O)C(C)C)c1,49.9%,4.4%,11.2,?,1.9,-36.7
Cn1c(C(=O)NCc2cccnc2)cc2sc(Cl)cc21,?,13.6%,-2.2,-12.1%,9.8,-14.5
CCOc1ccc(C(C(=O)NCC2CCCO2)N(CCc2cccc(C)c2)C(=O)c2snc(C(N)=O)c2N)cc1 (stereo not given),-0.8%,9.28µM*,24.8,?,-0.7,?
c1ccc2sc(N3CN(CCN4CCOCC4)CN(c4nc5ccccc5s4)C3)nc2c1,42.4%,-5.7%,17.5,0.1%,8.0,.
CC(C)c1ccc(N=Cc2c(O)c3ccccc3oc2=O)cc1,-3.3%,0.2%,64.2*,11.8%,59.9*,13.4
CN(C)CC(O)COC(c1ccc(Cl)cc1)c1ccc(Cl)cc1 (stereo not given),?,?,-23.1,3.16µM*,-5.2,?
Cn1c(C(=O)NCc2ccccc2Cl)cc2sc(Cl)cc21,.,.,.,.,.,-62.3*
CN(C)c1ccc(/C=N/N(CCC(=O)NC(C)(C)C)C2=NS(=O)(=O)c3ccccc32)cc1,32.9%,?,-5.8,3.4%,4.1,-15.1
CC(C)(C)OC(=O)NCCCC[C@H](NC(=O)c1nc[nH]c1C(=O)N1CCc2ccccc2C1)C(=O)OC(C)(C)C,?,?,-1.7,?,-1.0,-26.6
CCCCNC(=O)c1onc(CSc2nc3ccccc3[nH]2)c1C(=O)NCCCC,3.29µM*,1.47µM*,-1.7,-7.9%[8.37 µM],-0.7,-13.2
S=c1nc(-c2cccc(Br)c2)[nH][nH]1,54.2%,-1.7%,0.2,5.5%,5.9,24.1
O=C(Nc1ccc2c(c1)OCO2)c1ccc(=O)[nH]n1,102.2%,63.4%,51.7*,1.7%,17.9*,-22.5
CN(C)c1cccc(C(=O)N/N=C/c2ccsc2)c1,59.0%,121.5%,80.3*,30.1%,67.0*,36.6
CN1C(=O)CSc2ccc(NC(=O)N3CCC(N4CCCCC4)CC3)cc21,11.7µM*,.,4.4,-16.7%,-2.6,12.7
CC(C)CCOc1ccc(C(=O)NCCC(=O)N2CCOCC2)cc1,?,40.6%,41.2*,-0.7%,18.0*,61.9
CCCn1cc(CN2CCc3ccc(NC(=O)C4CCCO4)cc3C2)c(C)n1 (stereo not given),?,-2.1%,-33.9,1.5%,-0.9,-26.5
COc1cccc(CNC(=O)[C@H]2CCCN2C(=O)[C@H]2CCCN2C(=O)c2ccc(OC(F)(F)F)cc2)c1,.,.,.,.,.,-3.2
COc1ccc2c(c1)c1c(c(=O)n(-c3ccc(C)cc3)c(=O)n1CC(=O)Nc1cc(C)ccc1C)n2C,.,.,.,.,.,24.3
O=C(N/N=C/c1cccs1)C(=O)Nc1cccc(Cl)c1,33.9%,21.4%,55.3*,5.4%,20.2*,-12.3
CCN1CCN(Cc2ccc(NC(=O)c3ccc(C)c(NC(=O)c4nccn4C)c3)cc2C(F)(F)F)CC1,-25.0%,?,-3.9,-12.5%,5.8,-16.1
O=C(NCc1ccccc1)C(=O)Nc1ccc2nc3n(c(=O)c2c1)CCCCC3,.,.,.,.,.,-4.8
O=C(OCC(=O)c1cccc2ccccc12)c1ccc(CO)cc1,148.0%,140.4%,77.5*,-28.1%,41.7*,-4.9
Cc1cc(/C=N/NC(=O)CC2(C)OCCO2)c(C)n1-c1cc(Cl)cc(Cl)c1,?,?,-6.0,4.9%,-2.9,-7.1
